# From PubChem
# An excerpt weighted towards active compounds, which were near 10% of everything screened.
# NIH3T3 tox: Cytotoxic Profiling in NIH 3T3 Cell Line of Diverse Libraries Using Quantitative High-Throughput Screening; NIH 3T3 viability, CellTiter-Glo ATP luminescence, 48-72 h; 94,000 tested, 4.3% active; Potency, µM (doses to about 96.7 µM), for inactives: at the highest dose activity change, negative = cytotoxicity, usual class: inhibitors; also: nearly all actives have a fitted effect of over 55% in size
#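 Cytotoxicity is measured as loss of cellular ATP: NIH 3T3 cells (400/well) are exposed to compound for 48 or 72 hr at 37 °C, then CellTiter-Glo luminescence is imaged after 10 min at room temperature.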
# HEK293 tox: Cytotoxic Profiling in HEK 293 Cell Line of Diverse Libraries Using Quantitative High-Throughput Screening; HEK 293 viability, ATP luminescence (CellTiter-Glo), 48-72 h; AID 1345083, 2018; 94,000 tested, 6.6% active; Potency, µM (titrated, usually from 115 µM), without a hit: at the highest dose activity change, negative = cytotoxicity, hits mostly inhibitors; also: nearly all actives have a fitted effect of over 60% in size
#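 Luminescence from cellular ATP, measured with CellTiter-Glo, indicates HEK 293 viability. Cells plated at 250 cells/well are treated with compound for 48 or 72 hr at 37 degree Celsius before reagent addition.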
# FLuc inh: Firefly luciferase inhibition profiling of diverse chemical library using quantitative high-throughput screening; Potency, µM (top dose mostly 115 µM), actives largely listed as inhibitors; Luciferin 4-monooxygenase (Photinus pyralis), P08659; purified P. pyralis luciferase, luminescence, biochemical; 76,000 tested, 2.5% active; AID 1347043, 2019; also: nearly all actives have a fitted effect of over 65% in size
# Target sequence (P08659 whole entry, looked up): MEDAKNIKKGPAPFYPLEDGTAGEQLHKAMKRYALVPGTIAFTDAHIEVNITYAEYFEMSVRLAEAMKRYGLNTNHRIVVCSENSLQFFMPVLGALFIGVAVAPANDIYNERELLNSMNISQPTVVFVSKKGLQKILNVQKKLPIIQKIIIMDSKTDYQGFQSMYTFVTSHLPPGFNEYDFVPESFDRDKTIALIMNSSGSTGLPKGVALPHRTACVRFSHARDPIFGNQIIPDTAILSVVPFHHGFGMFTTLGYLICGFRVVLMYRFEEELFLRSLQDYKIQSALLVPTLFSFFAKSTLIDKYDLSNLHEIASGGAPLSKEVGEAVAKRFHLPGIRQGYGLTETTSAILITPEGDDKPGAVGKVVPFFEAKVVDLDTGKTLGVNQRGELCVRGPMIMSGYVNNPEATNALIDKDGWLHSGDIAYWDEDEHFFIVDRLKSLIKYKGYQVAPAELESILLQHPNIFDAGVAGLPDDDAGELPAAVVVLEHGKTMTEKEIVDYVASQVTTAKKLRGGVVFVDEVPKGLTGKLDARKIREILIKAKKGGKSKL
#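 Purified 10nM P. pyralis luciferase with 10uM D-luciferin and 10uM ATP in 50mM Tris acetate pH 7.5, 10mM Mg acetate, 0.01% Tween-20, 0.05% BSA. qHTS titration; luminescence read by CCD imager.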
# hNpr1 antagonist: Natriuretic polypeptide receptor (hNpr1) antagonism - Primary qHTS; 76,000 tested, 1.6% active; Atrial natriuretic peptide receptor 1 (Homo sapiens), P16066; Potency, µM (top dose mostly 46.3 µM), for the others: top-dose activity change, negative = inhibition, usual class: inhibitors; HEK293 hNpr1 GloSensor cGMP, ANP-stimulated luminescence; calls by dose curve; also: nearly all actives have a fitted effect of over 60% in size
#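 Compound pre-incubated 30 min at room temperature on GloSensor-loaded HEK293 cells stably carrying hNpr1 and the pGS-40F cGMP biosensor. Stimulation uses hNppA at 0.1 nM final; luminescence is taken at baseline and 20 min post-agonist.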
# GPT2 inhibitor: Primary qHTS assay for inhibitors of Glutamate pyruvate transaminase 2 (GPT2) | Alanine aminotransferase 2 (Homo sapiens), Q8TD30 | Recombinant GPT2, coupled pyruvate oxidase/HRP Amplex Red fluorescence | Potency, µM (doses to about 57.7 µM), inactives show top-dose activity change, negative = inhibition, actives largely listed as inhibitors | 100,000 tested, 0.25% active; also: nearly all actives have a fitted effect of over 60% in size
#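 Fluorescence of coupled pyruvate oxidase/HRP/Amplex Red system (50uM Amplex, 30 min, dark) reports pyruvate formed by GPT2. Enzyme reaction: 10ng/uL GPT2, 2mM L-alanine, 250uM a-KG, 30 min room temperature, pH 7.5; 50uM AOA control.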
# An asterisk follows results filed as active; i = inactive; ? = inconclusive; · = no result shown; [ ] = dose if it differs, or a comment. Unless noted, calls follow the shape of the dose curve; as a rule, active = well fitted curve in the direction sought with a large enough effect; inconclusive = small, poorly fitted or top-dose-only effect, or another doubt; inactive = no such curve, though single readings can be large; an effect the other way counts as inactive or inconclusive. % is scaled to controls: 0 for no effect and ±100 for the full control effect; potency is read from the fitted curve at half-maximal effect.
SMILES,NIH3T3 tox,HEK293 tox,FLuc inh,hNpr1 antagonist,GPT2 inhibitor
CCOCCNC(=O)c1cc(-c2ccc(Cl)cc2Cl)nc2c1cnn2C,?,?,·,·,-17%
CNC(=O)CCn1ncc2cc(OCc3ccccc3-c3cc(F)ccc3OC)ccc21,?,79µM*,40µM*,-19%[70.6 µM],-8%[88.5 µM]
CCN(CC)C(=O)c1cc2c(n1C)CCN(Cc1ccc(F)cc1)C2,4%,-8%,i,4%,3%
CCC1(CC)CC1C(=O)N1CCc2onc(-c3cccc(F)c3)c2C1 (stereo unspecified),?,45µM*,i,-26%,-18%
Cc1noc(C)c1-c1cc2c(c(-c3cccc(O)c3)c1)C(=O)N(C)C2,-51%[138 µM],?,i,-2%[70.6 µM],-3%[88.5 µM]
O=C(NC1CCN(C(=O)c2ccc(-c3cncnc3)cc2)CC1)c1ccc(Cl)cc1,?,?,·,·,2%
COc1ccc(-c2nc(C)nc3c2CN(C(C)=O)CC3)cc1,-23%[138 µM],-16%[172 µM],i,-13%[70.6 µM],i
O=C(c1nn(CC2CC2)c2c1CNCC2)N1CCC(Cc2ccccc2)CC1,40µM*,?,·,·,i
Cc1ccc(-c2cccc(CN3CCCC(NC(=O)c4c(C)noc4C)C3)c2)cc1Cl (stereo unspecified),?,22µM*,·,·,-8%
Cc1nc(N2CCC(NC(=O)c3ccccc3F)CC2)cc(C(F)(F)F)n1,-8%,-2%,i,-12%,i
Cc1ccc2c(n1)N(C)[C@H](CO)CCN(Cc1ccc(C(C)C)cc1)C2,?,63µM*,i,-16%[70.6 µM],-2%[88.5 µM]
O=C(NC1CCN(c2nccc(Nc3ccccc3Cl)n2)CC1)C1CC1,28µM*,?,·,·,-10%
O=C(NCc1ccccc1F)c1ccc2nc(-c3ccccn3)oc2c1,?,71µM*,·,·,-3%[88.5 µM]
O=C(c1nc2sccn2c1-c1ccncc1)N1CCOCC1,i,-2%,·,·,i
COc1ccc(CNC(=O)C2CCN(c3nccc(Nc4ccccc4Cl)n3)CC2)cc1,35µM*,25µM*,·,·,-11%
COc1ccccc1-c1[nH]nc2ncc(C(=O)N3CCNC(=O)C3)nc12,?,-15%[172 µM],i,3%[70.6 µM],i
COc1ccccc1C(=O)N1CCC(CCOc2ccc(C)cc2)C1 (stereo unspecified),?,40µM*,i,?,-2%
CCOC(=O)C1(Cc2ccccc2F)CCCN(C(=O)c2ccc3ncccc3c2)C1 (stereo unspecified),?,?,i,-5%,-8%
Fc1cccc(Nc2ncc(-c3cncnc3)c3c2OCC3)c1,·,·,·,·,i
Cc1cc(S(=O)(=O)N2CCC(n3cnnc3-c3ccccc3)CC2)ccc1F,-23%,-23%,i,-28%,4%
Cc1cc(C)c(CNC(=O)c2nc(-c3ccccc3C)cc3c2ccn3C(C)C)c(=O)[nH]1,28µM*,22µM*,i,?,-12%[88.5 µM]
O=C(NCc1ccccc1F)c1nc2cccnc2n(Cc2ccccc2)c1=O,?,79µM*,·,·,-12%
O=C(Cc1cccs1)N1CCC(n2cc(-c3nc(-c4ccccc4)no3)nn2)C1 (stereo unspecified),?,?,?,-26%,i
Cn1ncc2c(C(=O)NCC(F)F)cc(-c3cccc(F)c3)nc21,?,56µM*,·,·,·
COC1CCN(c2cc(-c3ccccn3)nc3c(C)noc23)CC1,?,63µM*,i,-1%[70.6 µM],-12%[88.5 µM]
SMILES,NIH3T3 tox,HEK293 tox,FLuc inh,hNpr1 antagonist,GPT2 inhibitor
Fc1ccc(CNc2cc3c(cn2)CN(Cc2ccncc2)CCN3)cc1,-43%[138 µM],-51%[172 µM],i,2%[70.6 µM],4%[88.5 µM]
CCn1ncc(NC(=O)Cn2ncc3cc(-c4ccc(F)cc4F)ccc32)n1,?,-64%,?,13µM*,5%[11.5 µM]
O=C(NCCc1ccccc1)c1nc2sccn2c1-c1ccc(C(F)(F)F)cc1,14µM*,?,·,·,i
O=C(c1ccsc1)N1CCC(N2CC(OCC3CC3)C23CCOCC3)CC1 (stereo unspecified),-23%,-24%,·,·,-9%
CN1CCCCCC(O)c2cc(C(=O)NCCCc3ccccc3)ccc21 (stereo unspecified),?,?,i,-15%,i
CC(C)c1noc(-c2ccn3c(CNC(=O)c4ccc(N(C)C)cc4)nnc3c2)n1,-12%,1%,i,0%,i
O=C(NCc1ccc(F)cc1)c1nn(CCOc2ccccc2)c2c1CNCC2,?,40µM*,·,·,i
CC#CCn1cc2c3c(cccc31)[C@H](CC(C)C)N[C@H](C(=O)NCCN(C)C)C2,40µM*,28µM*,i,-11%[70.6 µM],-28%[88.5 µM]
N#Cc1cccc(CN(Cc2cccc(C#N)c2)[C@@H]2CO[C@H](CNC(=O)c3ccccc3)[C@H]2O)c1,?,79µM*,i,1%,i
CN(C)c1ccc(C(=O)N2CCC(Cc3nc(-c4cnccn4)no3)CC2)cc1,-28%,-7%,i,-12%,i
COC(=O)N1CCCC1C(=O)N1CCC(c2ccccc2)CC1 (stereo unspecified),-20%[138 µM],-18%[172 µM],·,·,?
O=C(NC1CCCC1)C1CCCN(C2CCN(Cc3ccncc3)CC2)C1 (stereo unspecified),-6%,-10%,i,13%,-2%
CC(C)CCN1CCOc2cc([S+](=O)([O-])Nc3cccnc3)ccc2C1,28µM*,?,i,-19%[70.6 µM],4%[88.5 µM]
Cc1cccc2c1nc1n2[C@@H](CNCc2nc3ccccc3n2C)COC1,100µM*,?,i,?,5%[88.5 µM]
CC(C)NC(=O)NC1CC2(CCN(Cc3ccc(O)cc3)CC2)c2ccccc21 (stereo unspecified),?,?,·,·,i
O=C(Cn1cccc1-c1nc(-c2ccccc2)no1)N1CCN(c2ccccc2F)CC1,-20%,?,i,2%,i
CS(=O)(=O)c1ccc(CN2C[C@@H]3C[C@H]2C(=O)N(Cc2ccc(OC(F)(F)F)cc2)c2ccccc2O3)cc1,32µM*,32µM*,i,-28%,4%
